Screens deposited in PubChem by several laboratories.
Pemphigus Ab inh: blocks pemphigus antibody binding to human desmoglein-3 | P32926 | binding (percent of control), % at 10 µM | 310,000 tested, 0.48% active | DSG3-coupled beads, scFv-anti-DSG3-GFP binding, flow cytometry; hits give low values;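 active = binding more than 3 SD below its plate's average and above zero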;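 also: hits lower antibody fragment binding to DSG3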
rCAG RNA binder: binds r(CAG) RNA repeats; inhibition, % at 3 µM; 370,000 tested, 1.3% active; AID 651821; r(CAG) RNA repeat, TO-PRO-1 dye displacement fluorescence;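 active = inhibition above the plate cutoff, the mean of all test compounds on that plate plus 3 SD, cut at about 35% in these data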;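 also: 0% = DMSO alone and 100% = 100 µM mitoxantrone as full dye displacement; higher means more dye released from RNA so lower well fluorescence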
MPTP block: inhibitors of mitochondrial permeability transition pore. isolated mouse mitochondria, Ca2+ swelling absorbance, 30 min. inhibition, % at 10 µM. 360,000 tested, 1.4% active;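 active = inhibition of 50% or more, scaled per plate between neutral and stimulator controls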;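 also: 0% = DMSO wells given calcium and 100% = 1 mM EGTA wells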
proKLK7 act: proKLK7 (human) activation, primary screen; P49862; purified proKLK7, EDANS-DABCYL substrate fluorescence; 100% is mature enzyme control, 0% vehicle; activation, % at 7 µM; 370,000 tested, 0.9% active;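 active = activation above the mean of all tested compounds plus 3 SD, computed per campaign excluding outliers beyond control limits, cut at about 13% in these data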
ADAM17 inh: ADAM17 inhibition, QFRET primary screen; P78536; AID 720648; recombinant ADAM17, EDANS/DABCYL FRET peptide cleavage; 370,000 tested, 0.83% active; inhibition, % at 6.95 µM;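 active = inhibition above the mean of compounds lying between control limits plus 3 SD, set per campaign, cut at about 8.5% in these data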;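 also: 0% = DMSO-only wells as the low control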
ADAM10 inh: ADAM10 inhibition, QFRET primary screen | O14672 | recombinant ADAM10, EDANS/DABCYL FRET peptide cleavage, 3 h | inhibition, % at 7 µM | 370,000 tested, 0.62% active | AID 720582;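 active = inhibition above a per-campaign cutoff equal to the mean of compounds falling between control-based bounds plus 3 SD, cut at about 20% in these data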;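 also: 0% = DMSO wells while the 100% control is not disclosed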
Target sequence (O14672 214-748 limits assumed): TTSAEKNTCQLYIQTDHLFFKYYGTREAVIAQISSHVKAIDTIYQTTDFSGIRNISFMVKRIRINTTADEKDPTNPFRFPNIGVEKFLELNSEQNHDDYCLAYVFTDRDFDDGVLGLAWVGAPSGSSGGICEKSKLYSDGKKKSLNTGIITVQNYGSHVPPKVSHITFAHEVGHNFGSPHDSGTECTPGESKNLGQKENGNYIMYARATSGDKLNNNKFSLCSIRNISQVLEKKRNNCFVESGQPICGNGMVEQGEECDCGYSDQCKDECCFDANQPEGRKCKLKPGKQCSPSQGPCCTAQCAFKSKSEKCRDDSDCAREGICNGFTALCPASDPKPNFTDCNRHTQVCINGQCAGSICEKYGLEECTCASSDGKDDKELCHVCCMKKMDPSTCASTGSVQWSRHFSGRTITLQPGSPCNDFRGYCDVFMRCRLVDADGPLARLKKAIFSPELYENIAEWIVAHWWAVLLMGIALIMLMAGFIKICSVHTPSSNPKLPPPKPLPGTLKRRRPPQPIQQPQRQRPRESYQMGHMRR
rCAG binder conf: r(CAG) RNA repeat binding, confirmation; 4,300 tested, 70% active; AID 652065; inhibition, % at 3 µM; TO-PRO-1 dye displacement fluorescence; shares compounds with rCAG RNA binder;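 active = inhibition above a per-plate cutoff, the mean inhibition of sample wells plus 3 SD, cut at about 35% in these data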;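 also: loss of TO-PRO-1 fluorescence as compound displaces dye from 1x1 AA loop RNA; 0% = DMSO only wells and 100% = 100 µM mitoxantrone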
dCAG dye counter: DNA CAG dye complex inhibition counter-screen; shares compounds with rCAG RNA binder; 4,300 tested, 94% active; d(CAG) DNA oligo TO-PRO-1 dye displacement, fluorescence; inhibition, % at 3 µM;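 active = inhibition above its plate's cutoff, the mean test-well inhibition plus 3 SD, cut at about 4.8% in these data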;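 also: 0% = DNA dye mix with DMSO and 100% = 100 µM mitoxantrone; hits displace the dye from DNA and so lower well fluorescence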
DNA CAG DR: DNA CAG dye complex inhibition, dose response counter-screen. AID 686960. 250 tested, 20% active. DNA CAG/GTC duplex TO-PRO-1 dye displacement fluorescence. shares compounds with rCAG RNA binder. IC50, µM; in the data active = IC50 below about 10 µM
An asterisk follows results filed as active; x = not tested or not shown; ! = not confirmed by another sample. Most compounds without a hit are left out; they make up all but 4.7% or so of the library.

SMILES | Pemphigus Ab inh | rCAG RNA binder | MPTP block | proKLK7 act | ADAM17 inh | ADAM10 inh | rCAG binder conf | dCAG dye counter | others
O=C(C=Cc1cccc(O)c1)c1ccccc1O | 94 | 4 | 6 | 0 | 3 | -17 | x | x
COc1ccc(C2c3sc(=O)[nH]c3SC3C4CCC(C4)C23)cc1OC (centres undefined) | 94 | 6 | 0 | 0 | 1 | -4 | x | x
CCN(CC)c1ccc(C2C(C(=O)Nc3ccccn3)=C(C)NC3=C2C(=O)CC(C)(C)C3)cc1 (centres undefined) | 106 | -5 | 0 | 7 | -45 | -160 | x | x
Cc1cc(C)n2c(=O)c3ccc(Cl)cc3nc2c1C#N | 99 | -1 | 2 | 2 | -5 | -20 | x | x
O=C(CNC(=O)c1ccccc1Br)N/N=C\c1cc([N+](=O)[O-])cc(Br)c1O | 99 | 39* | -5 | 0 | 1 | 10 | 31 | 7.9*
CN(CC(=O)Nc1ccccc1Br)C(=O)CNC(=O)c1cccs1 | 93 | 0 | -1 | -1 | -8 | -10 | x | x
CCCc1cc(=O)[nH]c(SCC(=O)Nc2nc(-c3ccccc3)cs2)n1 | 98 | 45* | 1 | 1 | 3 | -4 | 56* | 19*
O=C(NCc1cccc(F)c1)Nc1nnc([C@H]2C[C@H](O)[C@@H](CO)O2)s1 | x | 1 | 0 | 0 | -8 | -15 | x | x
CC(C)c1ccc(/C=C/c2[nH]c(=O)[nH]c(=O)c2[N+](=O)[O-])cc1 | 107 | 40* | -1 | 0 | -2 | 3 | 24 | 4
CCc1c(O)nc(SCC(=O)Nc2nc3ccccc3s2)n(C2CCCCC2)c1=O | x | 40* | 50 | 0 | -1 | 2 | 48* | 15*
COc1ccc(C(=O)N/N=C/c2ccc(OC)c(COc3ccc(F)cc3)c2)cc1 | 105 | 0 | -1 | -3 | 3 | 0 | x | x
Cc1ccc(N(CC(=O)Nc2ccccc2C(=O)NCc2ccco2)S(=O)(=O)c2ccccc2)cc1C | 99 | 18 | -2 | -4 | -6 | 4 | x | x
CCOC(=O)C1=C(C)N=c2s/c(=C/c3cccc(OCC(=O)O)c3)c(=O)n2C1c1ccc(F)cc1 (centres undefined) | x | 71* | x | 0 | 2 | 11 | 76* | 38*
Cc1cccc(C)c1-n1nnnc1C1c2ccccc2OCC(=O)N1Cc1ccc(F)cc1 (centres undefined) | x | -1 | x | -1 | 1 | 1 | x | x
O=C(O)c1[nH]c2ccccc2c1C(c1cc(Cl)cc([N+](=O)[O-])c1O)c1c(C(=O)O)[nH]c2ccccc12 | 108 | 92* | -1 | 0 | 2 | 4 | 73* | 37*
COc1ccc(-c2nnc(NC(=O)c3ccc(S(=O)(=O)N4COCC4(C)C)cc3)o2)cc1 | x | 46* | -11 | 0 | 2 | 9 | 54* | 15*
O=C(CSc1nc2ccccc2n1Cc1ccccc1Cl)N/N=C/c1ccccc1C(=O)O | 100 | 39* | 4 | 1 | -3 | -4 | 54* | 16*
CC1CCCN(S(=O)(=O)c2ccc(C(=O)Nc3nnc(-c4ccco4)o3)cc2)C1 (centres undefined) | 105 | 41* | -2 | 0 | 7 | 8 | 38* | 13*
S=c1[nH]nc(-c2cc(-c3ccccc3)n[nH]2)n1/N=C/c1c(Cl)cccc1Cl | x | 43* | 16 | 1 | -3 | -3 | 68* | 29*
CCCCC(NC(=O)Cc1c(C)c2cc3c(C)c(C)oc3c(C)c2oc1=O)C(=O)O (centres undefined) | 110 | 38* | 1 | -10 | -90 | -209 | 41* | 9.7*
CC(C)n1c(CNC(=O)c2ccccc2F)nnc1SCC(=O)NC1CCCCC1 | 99 | 46* | -1 | 0 | 1 | -5 | 30 | 18*
CCOC(=O)N1CCC2(CC1)C(C#N)=C(N)Oc1c2c(C)nn1-c1cccc(Cl)c1 | 105 | 36* | 3 | 1 | 2 | 8 | 31 | 16*
CCOC(=O)c1ccc(/C=C2/C=C(c3ccccc3)N(c3ccc(Cl)c(C(=O)O)c3)C2=O)cc1 | 133 | 61* | 8 | 0 | -6 | -28 | 70* | 32*
CCCCN(CC)Cc1c(O)ccc2c(-c3ccccc3)cc(=O)oc12 | 101 | -7 | 1 | 7 | -37 | -140 | x | x
COc1cc(NS(=O)(=O)c2ccc(NC(=O)/C(=C/c3ccccc3Cl)NC(=O)c3ccccc3)cc2)nc(OC)n1 | 94 | 74* | 1 | 0 | 4 | 8 | 79* | 34* | DNA CAG DR=9.8*
SMILES | Pemphigus Ab inh | rCAG RNA binder | MPTP block | proKLK7 act | ADAM17 inh | ADAM10 inh | rCAG binder conf | dCAG dye counter | others
O=C(O)c1c2c(nc3ccc(S(=O)(=O)N4CCC(C(=O)NCc5ccc(Cl)cc5)CC4)cc13)CCCC2 | x | 42* | 0 | -1 | -10 | -22 | 40* | 13*
Cc1ccc(C(=O)O)cc1NC(=S)NC(=O)C(c1ccccc1)c1ccccc1 | 105 | 58* | -4 | 0 | 1 | 0 | 38* | 10*
CCCc1cc(=O)n2nc(N3CCC(C(=O)NCc4ccco4)CC3)sc2n1 | 103 | 0 | 1 | 0 | 5 | 0 | x | x
CSCCC(NC(=O)c1ccccc1Br)C(=O)NNC(=O)c1ccncc1 (centres undefined) | 88 | 2 | -3 | 0 | -8 | -8 | x | x
CC(C)[C@H](NC(=O)c1ccc(Cl)cc1Cl)C(=O)N1CCC[C@H]1C(=O)NCc1ccccc1 | x | -1 | x | 0 | -6 | 1 | x | x
COC(=O)[C@@]12CCCCC=C1N(CCc1ccc(Cl)cc1)C(=O)[C@H]2CC(=O)NCC12CC3CC(CC(C3)C1)C2 | x | 10 | x | 0 | -4 | -1 | x | x
CCc1ccc(C=NN2CCN(Cc3ccc(C)cc3C)CC2)cc1 | x | 0 | x | 1 | 0 | 5 | x | x
Cc1cc2oc(C(=O)NCc3ccccc3)cc(=O)c2cc1C | 105 | -4 | 0 | 0 | -7 | -6 | x | x
Cc1cc(NC(=O)c2ccc(F)c(S(=O)(=O)N3CCCCC3)c2)no1 | 101 | -3 | 1 | 0 | -5 | -2 | x | x
Cc1ccc(-c2nc(CSCC(=O)N3CCCC3)c(C)o2)cc1 | 98 | -3 | 2 | 0 | 0 | 5 | x | x
COC(=O)c1c(NC(=O)/C=C/C(=O)O)sc(C)c1-c1ccc(C)c(C)c1 | 88 | 37* | 2 | 0 | 4 | 11 | 36* | 9.1*
CCc1nnc(NS(=O)(=O)c2ccc(NCc3cc(Cl)cc(Cl)c3O)cc2)s1 | 112 | 70* | -1 | 0 | -1 | 8 | 37* | 9.5*
CNc1ncn(-c2c(C)cccc2C)c(=O)n1 | x | 2 | x | 0 | 3 | 13 | x | x
CC(C)(C)OC(=O)N[C@@H](Cc1ccccc1)c1nnc(S(=O)(=O)Cc2ccccc2)o1 | x | -7 | x | -1 | 1 | 8 | x | x
